The values that follow come from PubChem BioAssay (Tox21).

Unmarked numbers belong to inactive results. Results filed as inconclusive are left out. The source made the active and inactive calls. Unless noted, calls follow the shape of the dose curve; as a rule, active = well fitted curve in the direction sought with a large enough effect in the repeat runs; inconclusive = weak or mixed curves; inactive = no such curve, though single readings can be large; an effect the other way counts as inactive or inconclusive.

A short description of assay [1]: A CellTox Green Cytotoxicity Assay to monitor cytotoxicity in HepG2 cells - 8 hour (AID 1224890). Also: nearly all actives have a fitted effect of over 45% in size. A digest of the protocol: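 First, HepG2 cells (600/well) mixed with reagent were plated; second, after 5 h at 37 C they received compounds via pintool; third, fluorescence was measured at 0 h through 40 h at 8 h intervals.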
A short description of assay [2]: qHTS assay to identify small molecule antagonists of the estrogen receptor alpha (ER-alpha) signaling pathway using the BG1 cell line in the presence of 0.1 nM 17-beta-estradiol - cell viability counter screen (AID 1259241). Also: nearly all actives have a fitted effect of over 40% in size. In a few lines: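 VM7Luc4E2 cells (endogenous full-length ER-alpha, 4xERE-luciferase), cultured 5 days in charcoal-stripped serum, exposed to compounds with 0.1 nM 17beta-estradiol (final) for 22 hr at 37C. Viability read in same wells as live-cell protease fluorescence after 30 min.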
A general note: Quantitative high-throughput screening tests each substance at several concentrations.

Assay [3] is described as follows: qHTS assay to identify small molecule antagonists of the androgen receptor (AR) signaling pathway using the MDA cell line in the presence of 0.5 nM R1881 - cell viability counter screen (AID 1259242). Also: nearly all actives have a fitted effect of over 45% in size. A digest of the protocol:
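qHTS format. MDA-kb2 (MMTV-luc, AR/GR responsive) + cpd + 0.5 nM R1881 final, 16 hr 37C/0% CO2 → CellTiter-Fluor 30 min → fluorescence intensity.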

The target of assay [4] is Androgen receptor (Homo sapiens) (UniProt P10275). The experiment in a line: qHTS assay to identify small molecule antagonists of the androgen receptor (AR) signaling pathway using the MDA cell line in the presence of 0.5 nM R1881 (AID 1259243). Also: nearly all actives have a fitted effect of over 50% in size. Also: potency is read from the fitted curve at half-maximal effect. In a few lines:
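Antagonist mode quantitative HTS in MDA-kb2 MMTV-luciferase cells, agonist R1881 at 0.5 nM final, 16 hr exposure at 37C and 0% CO2, luminescent detection.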

The target of assay [5] is Estrogen receptor (Homo sapiens) (UniProt P03372). The experiment in a line: qHTS assay to identify small molecule antagonists of the estrogen receptor alpha (ER-alpha) signaling pathway using the BG1 cell line in the presence of 0.1 nM 17-beta-estradiol (AID 1259244). Also: nearly all actives have a fitted effect of over 50% in size. Also: potency is read from the fitted curve at half-maximal effect. A digest of the protocol: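 Reporter is a stably transfected luciferase under four estrogen responsive elements in VM7Luc4E2 cells expressing native full-length ER-alpha; inhibition of 0.1 nM (final) 17beta-estradiol-driven signal over 22 h is read by luminescence.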

The nature of assay [6]: qHTS assay to identify small molecule phospholipidosis (PLD) inducers (AID 1259344; active = well fitted curve in the direction sought with a large enough effect; an effect the other way counts as inactive or inconclusive). In a few lines: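 Accumulated phospholipid, stained red by LipidTOX during 24 h compound treatment of HepG2 cells at 37 C, is quantified from images as pit number and intensity, normalised per cell using Hoechst-stained nuclei.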
A short description of assay [7]: qHTS assay to identify small molecule HDAC inhibitors (AID 1259364).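 Also: wild-type HCT-116 cells with endogenous class I/II HDAC activity; top concentration of the series differs between compounds; nearly all actives have a fitted effect of over 45% in size.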 A digest of the protocol:
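Quantitative high-throughput format: overnight-seeded HCT-116 cells got compounds for 2 hr at 37C; HDAC-Glo I/II reagent added, 30 min RT, luminescence measured.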

Assay [8] is described as follows: qHTS assay to identify small molecule HDAC inhibitors - cell viability counter screen (AID 1259365). Also: series mostly up to about 92 µM; nearly all actives have a fitted effect of over 50% in size. A digest of the protocol:
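Wild-type HCT-116 cells, 1,500/well, cultured overnight, then compound-treated 2 h at 37 C. Viability measured as ATP luminescence with CellTiter-Glo after 30 min at room temperature.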

The nature of assay [9]: qHTS assay to identify small molecule agonists of the sonic hedgehog signaling (Shh) pathway - cell viability counter screen (AID 1259366). Also: nearly all actives have a fitted effect of over 50% in size. In a few lines:
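NIH/3T3-derived Gli1-Luc reporter cells, 2,000 per well, received compound after 4 h and were treated about 23 h at 37C. Viability measured in the same wells by CellTiter-Fluor fluorescence after 1 h.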

Assay [10] in a line: qHTS assay to identify small molecule antagonists of the sonic hedgehog signaling (Shh) pathway - cell viability counter screen (AID 1259367). Also: nearly all actives have a fitted effect of over 55% in size. A digest of the protocol:
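CellTiter-Fluor signal in conditioned medium-stimulated 3T3 Gli1-Luc cells, 23 hr compound exposure, 37C.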
% is scaled to controls: 0 for no effect and ±100 for the full control effect.

Sequence of Estrogen receptor (Homo sapiens) (P03372 whole entry, looked up): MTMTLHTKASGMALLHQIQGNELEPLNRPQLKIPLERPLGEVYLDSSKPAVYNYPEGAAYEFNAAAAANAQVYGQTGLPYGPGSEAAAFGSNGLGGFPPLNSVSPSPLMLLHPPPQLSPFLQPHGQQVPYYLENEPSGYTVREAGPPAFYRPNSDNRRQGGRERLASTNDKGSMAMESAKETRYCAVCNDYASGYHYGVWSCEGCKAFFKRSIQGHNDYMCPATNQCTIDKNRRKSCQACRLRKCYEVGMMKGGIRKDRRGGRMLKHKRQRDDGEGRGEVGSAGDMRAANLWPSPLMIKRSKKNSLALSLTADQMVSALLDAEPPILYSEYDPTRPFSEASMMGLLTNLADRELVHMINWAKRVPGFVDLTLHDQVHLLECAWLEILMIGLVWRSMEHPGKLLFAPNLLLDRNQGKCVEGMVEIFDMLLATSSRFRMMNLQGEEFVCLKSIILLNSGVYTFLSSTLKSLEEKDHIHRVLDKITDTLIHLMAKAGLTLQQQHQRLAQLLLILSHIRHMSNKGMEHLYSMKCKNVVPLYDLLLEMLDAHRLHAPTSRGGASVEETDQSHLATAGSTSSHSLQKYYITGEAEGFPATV
Sequence of Androgen receptor (Homo sapiens) (P10275 whole entry, looked up): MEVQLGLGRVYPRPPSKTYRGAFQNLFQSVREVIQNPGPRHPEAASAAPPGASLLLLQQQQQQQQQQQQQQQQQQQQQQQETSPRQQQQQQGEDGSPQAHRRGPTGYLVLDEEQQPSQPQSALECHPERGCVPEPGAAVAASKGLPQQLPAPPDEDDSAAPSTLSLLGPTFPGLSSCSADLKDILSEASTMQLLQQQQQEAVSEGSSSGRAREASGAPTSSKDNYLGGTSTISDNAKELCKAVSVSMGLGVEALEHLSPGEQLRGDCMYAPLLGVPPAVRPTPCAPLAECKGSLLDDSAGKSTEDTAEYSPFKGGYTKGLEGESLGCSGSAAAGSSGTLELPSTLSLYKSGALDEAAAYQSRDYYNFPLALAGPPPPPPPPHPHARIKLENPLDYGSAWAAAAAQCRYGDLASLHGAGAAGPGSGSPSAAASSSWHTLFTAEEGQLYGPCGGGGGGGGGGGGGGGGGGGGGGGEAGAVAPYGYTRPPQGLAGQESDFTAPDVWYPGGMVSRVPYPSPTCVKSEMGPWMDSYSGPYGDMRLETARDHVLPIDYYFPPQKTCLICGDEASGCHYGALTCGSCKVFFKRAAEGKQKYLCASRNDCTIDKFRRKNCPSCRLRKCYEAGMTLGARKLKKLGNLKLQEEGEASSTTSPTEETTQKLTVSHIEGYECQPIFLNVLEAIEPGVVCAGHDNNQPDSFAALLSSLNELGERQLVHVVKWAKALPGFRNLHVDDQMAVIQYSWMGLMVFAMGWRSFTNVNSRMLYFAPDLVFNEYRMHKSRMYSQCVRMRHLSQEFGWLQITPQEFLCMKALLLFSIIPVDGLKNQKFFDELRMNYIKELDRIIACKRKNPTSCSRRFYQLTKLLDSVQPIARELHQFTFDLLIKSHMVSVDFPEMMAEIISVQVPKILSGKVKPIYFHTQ

As to `O=C(Nc1ccc(Cl)c(Cl)c1)C1CC1`, the call in assay [1], in [3], in assay [6] and in assay [8] was inactive. Further, the Potency entry in [2], in [7], in assay [9] and in assay [10] was “inactive” each time. Also, the Potency is 5.96 µM (active) in assay [4] and 26.6 µM (active) in [5].
Take `Oc1ccccc1-c1nnco1`: the call in assay [1], in [3] and in assay [8] was inactive. Besides, the Potency entry in [2], in assay [4], in assay [5], in assay [7], in assay [9] and in [10] was “inactive” in each case.
Turning to `CC(S)C(=O)NCC(=O)O` (stereo not drawn), the molecule was called inactive in assay [1], in assay [3], in assay [6] and in assay [8]. Also, the Potency result in [2], in assay [4], in [7], in assay [9] and in assay [10] was “inactive” in each case.
As to `COc1ccc2c(c1)C(=O)N(CCc1ccc(S(=O)(=O)NC(=O)NC3CCCCC3)cc1)C(=O)C2(C)C`, the outcome in [1], in [3], in assay [6] and in assay [8] was inactive. For the same molecule, the Potency result in assay [2], in assay [4], in [5], in assay [7], in assay [9] and in [10] was “inactive” each time.
As for `Cc1cccc(C)c1NC(=O)c1ccccc1C(=O)O`, the molecule was called inactive in assay [1], in assay [3], in assay [6] and in assay [8]. Moreover, the Potency result in [2], in assay [4], in [5], in [9] and in assay [10] was “inactive” each time.
On to `CCCOC(=O)C(C)O` (stereo not drawn), for which the outcome in [1], in [3] and in [8] was inactive. The Potency result in [2], in assay [4], in assay [5], in [7], in [9] and in assay [10] was “inactive” in each case.
As for `Cc1cc(C(C)(C)C)c(O)c(C)c1CC1=NCCN1`, the molecule was classed as inactive in [1], in assay [3], in assay [6] and in assay [8]. Besides, the Potency result in [2], in assay [4], in assay [5], in assay [9] and in assay [10] was “inactive” throughout.
For `CCN(CC)CC(=O)Nc1c(C)cccc1C`, the molecule was called inactive in assay [1], in assay [3], in assay [6] and in assay [8]. Also, the Potency entry in [2], in [4], in assay [7], in [9] and in assay [10] was “inactive” throughout.
As for `CC(C)NCC(O)COc1ccc(COCCOC(C)C)cc1` (stereo not drawn), the outcome in assay [1], in assay [3], in assay [6] and in assay [8] was inactive. Further, the Potency entry in assay [2], in assay [4], in assay [5], in assay [7], in [9] and in assay [10] was “inactive” throughout.
In the case of `CCN(C)C(=O)Oc1cccc([C@H](C)N(C)C)c1`, the molecule was called inactive in [1], in [3], in assay [6] and in [8]. Further, the Potency result in [2], in assay [4], in assay [5], in assay [7], in assay [9] and in assay [10] was “inactive” each time.
`O=C1c2ccccc2C(=O)N1CCl`: the outcome in assay [1], in assay [3] and in assay [8] was inactive. In addition, the Potency entry in [2], in assay [4], in [5], in assay [7], in [9] and in assay [10] was “inactive” in each case.
Turning to `CC(C)NCC(O)COc1cccc2[nH]ccc12` (stereo not drawn), the molecule was classed as inactive in [1], in assay [3], in assay [6] and in assay [8]. Further, the Potency result in assay [2], in [4], in [9] and in [10] was “inactive” throughout.
Turning to `CC(CC=O)CCCC(C)(C)O` (stereo not drawn), the call in [1], in [3], in assay [6] and in [8] was inactive. Besides, the Potency entry in assay [2], in [4], in assay [5], in assay [7], in [9] and in assay [10] was “inactive” in each case.
Turning to `CCCC/C=C/C=C\C=O`, the result in [1], in assay [3] and in assay [8] was inactive. For the same molecule, the Potency entry in assay [2], in [4], in [5], in assay [7], in [9] and in [10] was “inactive” throughout.
`O=C(OCc1ccccc1)C(=O)OCc1ccccc1`: the outcome in assay [1], in [3] and in [8] was inactive. The Potency result in assay [2], in assay [4], in assay [5], in assay [7] and in assay [9] was “inactive” in each case.
Take `CC(C)c1ccc2cc(C(C)C)ccc2c1`: the molecule was called inactive in assay [1], in [3] and in [8]. The Potency entry in assay [2], in [4], in assay [5], in [7], in [9] and in assay [10] was “inactive” in each case.
Take `CCOC(=O)c1ncn2c1CN(C)C(=O)c1cc(F)ccc1-2`: the outcome in assay [1], in assay [3], in assay [6] and in assay [8] was inactive. For the same molecule, the Potency entry in [2], in assay [4], in [5], in [7], in [9] and in assay [10] was “inactive” each time.
In the case of `O=C(NCCc1c[nH]c2ccccc12)c1cccnc1`, the molecule was called inactive in [1], in assay [3], in assay [6] and in assay [8]. Moreover, the Potency entry in assay [2], in assay [4], in [5], in assay [9] and in assay [10] was “inactive” each time.
As to `CC(=O)OC(C)OC(=O)C(C)c1ccc(-c2ccccc2)c(F)c1` (stereo not drawn), the molecule was called inactive in assay [1], in [3], in assay [6] and in assay [8]. Besides, the Potency entry in assay [2], in assay [4], in [5], in [7], in assay [9] and in assay [10] was “inactive” in each case.
On to `CC(C)C(=O)OCc1cccc(OC(=O)[C@@H]2N3C(=O)[C@@H](NC(=O)Cc4ccccc4)[C@H]3SC2(C)C)c1`, for which the molecule was classed as inactive in assay [1] and in assay [3]. The Potency entry in assay [2], in [4], in [5], in [7], in assay [9] and in assay [10] was “inactive” throughout.
Regarding `Oc1cn2c(n1)Nc1ccc(Cl)c(Cl)c1C2`, the cytotoxicity increase in assay [1] is -5.9% [at 15.8 µM]. The activity change, negative = cytotoxicity in assay [2] is 0.999% [at 19 µM]; in [8] it was 1.3% [at 19 µM]. Also, the figures for the viability change, negative = cytotoxic in [3], in [9] and in assay [10] were 1.91% [at 19 µM], 3.75% [at 19 µM] and -4.16% [at 19 µM], respectively. Moreover, the activity, negative = inhibition in assay [4] was 16.6% [at 19 µM]. Moreover, the activity change, negative = inhibition in [5] is -26.8% [at 19 µM]; in [7], -1.7% [at 19 µM]. Besides, the outcome in assay [6] was inactive.
In the case of `COCCOCCOCCOCCO`, the molecule was classed as inactive in assay [1], in assay [3] and in [8]. Further, the Potency result in assay [2], in [4], in [5], in assay [7], in [9] and in assay [10] was “inactive” each time.
